Results filed as inconclusive are left out. Entries that show only a call come without a potency. Activity calls are given as the source filed them. The call rests on the fitted dose curve; in most records, active means well fitted curve in the direction sought with a large enough effect; inconclusive means small, poorly fitted or top-dose-only effect, or another doubt; inactive means no such curve, though single readings can be large or run the other way.

A short description of the test: qHTS Assay for Lipid Storage Modulators: CytotoxicityAssay against Probe and Analogs. Particulars: 3T3-L1 adipocytes cytotoxicity, imaging cell count; series mostly up to 20 µM. An excerpt: Storing lipids as a reservoir for energy or the anabolism of elementary metabolites is a common feature of probably all cells and is conserved from bacteria to humans. The universal cellular lipid storage organelle is the so-called lipid storage droplet (LD). Although ubiquitous, LDs share a simple structure composed of a hydrophobic core that harbors the storage lipids, which is shielded by a droplet-specific phospholipid monolayer to which proteins are attached. The current model of LD biogenesis involves an incorporation of the lipid core into the membrane leaflets of the endoplasmic reticulum (ER) followed by a subsequent budding-like maturation of a LD, which ultimately pinches off. Once released, LD volume can increase by localized lipogenesis or fusion of existing droplets. Storage lipids are re-mobilized enzymatically by lipase activity. Lipase regulation in the adipocyte is heavily studied and involves multiple components including catecholamine signaling, the LD-associated proteins Perilipin and comparative gene identification-58 (CGI-58) and at least two lipases named hormone sensitive lipase (HSL) and adipocyte triglyceride lipase (ATGL). LD regulation outside of the adipocyte is poorly understood and only few components are known. However, there is an urgent need to learn more about ectopic fat depots as mislocalized storage of lipids, for example in the liver or muscle, is an eminent health problem associated with insulin resistance or the metabolic syndrome. We developed a laser-scanning cytometer assay to enable 1,536-well screening and combined the results of the small molecules screen with an RNAi database based on lipid storage. In this assay we tested analogs of the probe in a cytotoxicity assay. NIH Molecular Libraries Probe Production Centers Network [MLPCN] NIH Chemical Genomics Center [NCGC] MLPCN Grant: MH085686 Assay Submitter (PI): Mathias Beller, Max-Planck-Institut fur Biophysikalische Chemie
3T3-L1 cells were obtained from ATCC (CL-173). Pre-adipocyte medium (PM-1),differentiation medium (DM-2) and after adipocyte medium (AM-1) were purchased from Zen-Bio (# PM-1-L1, DM-2-L1, AM-1-L1). […] of PM-1containing 3,000 cells was dispensed into each well of a 96-well plate (Corning, #3340), and the assay plates were incubated at 37 °C, 95% humidity and 5% CO2 for 3-5 days. The differentiation of pre-adipocyte to adipocyte was induced by removing the pre-adipocyte medium and replacing with […] of differentiation medium. […] of compounds at different concentrations dissolved in differentiation medium were added to the assay plates, along with medium exchange for differentiation to test their effects on adipocyte differentiation. The final DMSO concentration was 0.5%. Triacsin C (Sigma-Aldrich T-4540), an inhibitor of long-chain fatty acyl CoA synthetase that blocks synthesis of triglycerides, was used as a positive control for lipid under-storage. After 3 days, differentiation medium was replaced with 200ul of adipocyte maintenance medium and assay plates were incubated for 4 days. Cells were then fixed using4% of paraformaldehyde in PBS for 30 minutes at room temperature, washed 3 times with PBS buffer. Finally, the cells were stained using […] of PBS containing BODIPY lipid dye 493/530 (1:2000 -, Life Technologies, # D-3922), Hoechst 33342 (1:1000, Life Technologies, #H3570) and CellMask deep red dye (1:10,000 , Life Technologies, #H32721). Images were acquired using InCell 2000 (GE), number of cells, number of lipids, size of lipids and cells were analysis using GE Investigator software.
(In general: qHTS replaces the single test concentration by a dilution series.)
On to `CCn1c(C(=O)NCCc2ccc(OC)cc2)cc2sccc21`, for which the Potency result is “inactive”.

Turning to `CCOc1ccc(CCNC(=O)c2cccc(C(=O)c3ccccc3)c2)cc1OCC`, the Potency result was “inactive”.

As for `CCOc1ccc(CCNC(=O)c2cc3sccc3n2Cc2ccncc2)cc1OCC`, the Potency entry was “inactive”.

As to `CC(C)Oc1ccc(CCNC(=O)c2cc3sccc3n2Cc2ccccc2)cc1OC(C)C`, the Potency entry was “inactive”.

In the case of `CCOC(=O)C1CCN(C(=O)C(C)(C)NC(=O)Nc2ccc(-c3ccccc3)cc2)CC1`, the Potency entry is “inactive”.

Regarding `CCOc1ccc(CCNC(=O)c2cc3ccccc3o2)cc1OCC`, the Potency entry was “inactive”.

With `CCOc1ccc(CCNC(=O)c2cc3sccc3n2C)cc1OCC`, the Potency result was “inactive”.

Take `CCOc1cc(CCNC(=O)c2cc3sccc3n2Cc2ccccc2)cc(F)c1OCC`: the Potency is 7.08 µM (active).

Take `CCOc1ccc(CCNC(=O)c2ccnn2Cc2cccc(C)c2)cc1OCC`: the Potency result was “inactive”.

`CCOc1ccc(CCNC(=O)c2cc3sccc3n2Cc2ccccc2)cc1OCC`: the Potency result is “inactive”.

`CCOc1ccc(CCNC(=O)c2cc3sccc3n2Cc2ccccn2)cc1OCC`: the Potency entry is “inactive”.

In the case of `CCOc1cc(F)c(CCNC(=O)c2cc3sccc3n2Cc2ccccc2)cc1OCC`, the Potency entry was “inactive”.

For the origin of these results see PubChem BioAssay AID686935 (National Center for Advancing Translational Sciences (NCATS), 2013).
